# Laboratory results from PubChem BioAssay (Tox21).
# Unmarked numbers belong to inactive results. Results filed as inconclusive are left out. Entries that show only a call come without a potency. Activity calls are given as the source filed them. The call rests on the fitted dose curve; in most records, active means well fitted curve in the direction sought with a large enough effect in the repeat runs; inconclusive means weak or mixed curves; inactive means no such curve, though single readings can be large; an effect the other way counts as inactive or inconclusive.
# Assays:
# [1] = qHTS RealTime-Glo MT Cell Viability Assay in HepG2 cells - 40 hour (AID 1224870); further: nearly all actives have a fitted effect of over 50% in size
# Summary of the method: (§1)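 Real-time viability: cells seeded at 600 per well together with NanoLuc and cell-permeant prosubstrate, compounds added after 5 h incubation. Luminescence tracked at 0, 8, 16, 24, 32 and 40 h of exposure.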
# [2] = A CellTox Green Cytotoxicity Assay to monitor cytotoxicity in HEK293 cells - 40 hour (AID 1224871); further: nearly all actives have a fitted effect of over 45% in size
# Summary of the method: (§2)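 Homogeneous no-lysis format: HEK293 cell suspension mixed with CellTox Green reagent, seeded, incubated 5 h at 37 C/5% CO2, then dosed by pintool with compound in DMSO.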
# [3] = qHTS RealTime-Glo MT Cell Viability Assay in HEK293 cells - 16 hour (AID 1224872); further: top concentration of the series differs between compounds; nearly all actives have a fitted effect of over 50% in size
# Summary of the method: (§3)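 Assay medium contained NanoLuc luciferase plus cell-permeant prosubstrate, added with HEK293 cells at 600 cells/well. After 5 h at 37 C/5% CO2 compounds were added; plates stayed at 37 C for 40 h with serial luminescence reads.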
# [4] = qHTS RealTime-Glo MT Cell Viability Assay in HepG2 cells - 8 hour (AID 1224873); further: nearly all actives have a fitted effect of over 55% in size
# Summary of the method: as §1
# [5] = qHTS RealTime-Glo MT Cell Viability Assay in HEK293 cells - 40 hour (AID 1224874); details: RealTime-Glo luminescence; max response: hits give low values; further: nearly all actives have a fitted effect of over 50% in size; further: potency means the concentration at half of the fitted maximal effect
# Summary of the method: (§4)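 Measured as luminescence from the same continuously cultured HEK293 wells at successive time points (0, 8, 16, 24, 32, 40 h) after compound addition. Reagent present from seeding; dosing at 5 h; incubation 37 C.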
# [6] = A CellTox Green Cytotoxicity Assay to monitor cytotoxicity in HEK293 cells - 24 hour (AID 1224875); further: series mostly up to about 77 µM; nearly all actives have a fitted effect of over 45% in size
# Summary of the method: as §2
# [7] = A CellTox Green Cytotoxicity Assay to monitor cytotoxicity in HepG2 cells - 16 hour (AID 1224876); further: nearly all actives have a fitted effect of over 45% in size
# Summary of the method: (§5)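 Fluorescent DNA-binding dye, 600 HepG2 cells/well, 5 h preincubation then compound in DMSO; same plates read at 0–40 h, 37 C.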
# [8] = qHTS RealTime-Glo MT Cell Viability Assay in HepG2 cells - 32 hour (AID 1224877); further: nearly all actives have a fitted effect of over 55% in size
# Summary of the method: (§6)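 qHTS, HepG2, 600 cells/well, RealTime-Glo (NanoLuc + prosubstrate) added with cells; 5 h preincubation; DMSO compound addition; 37 C; luminescence at 0/8/16/24/32/40 h.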
# [9] = A CellTox Green Cytotoxicity Assay to monitor cytotoxicity in HepG2 cells - 24 hour (AID 1224878); further: nearly all actives have a fitted effect of over 45% in size
# Summary of the method: as §5
# [10] = A CellTox Green Cytotoxicity Assay to monitor cytotoxicity in HepG2 cells - 40 hour (AID 1224879); further: nearly all actives have a fitted effect of over 40% in size; further: potency means the concentration at half of the fitted maximal effect
# Summary of the method: as §5
# [11] = A CellTox Green Cytotoxicity Assay to monitor cytotoxicity in HEK293 cells - 32 hour (AID 1224881); further: nearly all actives have a fitted effect of over 40% in size
# Summary of the method: as §2
# [12] = A CellTox Green Cytotoxicity Assay to monitor cytotoxicity in HepG2 cells - 0 hour (AID 1224882); further: nearly all actives have a fitted effect of over 35% in size
# Summary of the method: as §5
# [13] = A CellTox Green Cytotoxicity Assay to monitor cytotoxicity in HepG2 cells - 32 hour (AID 1224883); further: nearly all actives have a fitted effect of over 50% in size
# Summary of the method: as §5
# [14] = A CellTox Green Cytotoxicity Assay to monitor cytotoxicity in HEK293 cells - 8 hour (AID 1224884); further: nearly all actives have a fitted effect of over 35% in size
# Summary of the method: as §2
# [15] = qHTS RealTime-Glo MT Cell Viability Assay in HepG2 cells - 16 hour (AID 1224885); further: nearly all actives have a fitted effect of over 50% in size
# Summary of the method: as §6
# [16] = qHTS RealTime-Glo MT Cell Viability Assay in HEK293 cells - 24 hour (AID 1224886); further: nearly all actives have a fitted effect of over 50% in size; further: potency means the concentration at half of the fitted maximal effect
# Summary of the method: as §3
# [17] = A CellTox Green Cytotoxicity Assay to monitor cytotoxicity in HEK293 cells - 16 hour (AID 1224888); further: nearly all actives have a fitted effect of over 35% in size
# Summary of the method: as §2
# [18] = qHTS RealTime-Glo MT Cell Viability Assay in HepG2 cells - 0 hour (AID 1224889); further: nearly all actives have a fitted effect of over 50% in size
# Summary of the method: as §6
# [19] = qHTS RealTime-Glo MT Cell Viability Assay in HEK293 cells - 8 hour (AID 1224887); further: nearly all actives have a fitted effect of over 50% in size; further: potency means the concentration at half of the fitted maximal effect
# Summary of the method: as §4
# [20] = qHTS RealTime-Glo MT Cell Viability Assay in HEK293 cells - 0 hour (AID 1224880)
# Summary of the method: as §4
structure (smiles),measurement,setting,value
FC(F)(Cl)C(F)(Cl)Cl,Potency,[1],inactive
same,Potency,[2],inactive
same,Potency,[3],inactive
same,outcome,[4],inactive
same,max response,[5],10.2%
same,Potency,[6],inactive
same,Potency,[7],inactive
same,Potency,[8],inactive
same,Potency,[9],inactive
same,Potency,[10],inactive
same,Potency,[11],inactive
same,Potency,[12],inactive
same,Potency,[13],inactive
same,Potency,[14],inactive
same,outcome,[15],inactive
same,Potency,[16],inactive
same,Potency,[17],inactive
same,Potency,[18],inactive
Nc1ccccc1Nc1ccccc1,Potency,[1],inactive
same,Potency,[2],inactive
same,Potency,[3],inactive
same,outcome,[4],inactive
same,Potency,[6],inactive
same,Potency,[7],inactive
same,Potency,[8],inactive
same,Potency,[9],inactive
same,Potency,[10],inactive
same,Potency,[11],inactive
same,Potency,[12],inactive
same,Potency,[13],inactive
same,Potency,[14],inactive
same,outcome,[15],inactive
same,Potency,[16],inactive
same,Potency,[17],inactive
same,Potency,[18],inactive
O=C1c2ccccc2C(=O)C1c1ccc2cc(S(=O)(=O)O)cc(S(=O)(=O)O)c2n1,Potency,[1],inactive
same,Potency,[2],inactive
same,Potency,[3],inactive
same,outcome,[4],inactive
same,max response,[5],-25.3%
same,Potency,[6],inactive
same,Potency,[7],inactive
same,Potency,[8],inactive
same,Potency,[9],inactive
same,Potency,[10],inactive
same,Potency,[11],inactive
same,Potency,[12],inactive
same,Potency,[14],inactive
same,outcome,[15],inactive
same,Potency,[16],inactive
same,Potency,[17],inactive
O=C(O)c1cc(C(=O)O)cc([N+](=O)[O-])c1,Potency,[1],inactive
same,Potency,[2],inactive
same,Potency,[3],inactive
same,outcome,[4],inactive
same,max response,[5],8.3%
same,Potency,[6],inactive
same,Potency,[7],inactive
same,Potency,[8],inactive
same,Potency,[9],inactive
same,Potency,[10],inactive
same,Potency,[11],inactive
same,Potency,[12],inactive
same,Potency,[13],inactive
same,Potency,[14],inactive
same,outcome,[15],inactive
same,Potency,[16],inactive
same,Potency,[19],inactive
same,Potency,[17],inactive
same,Potency,[18],inactive
c1ccc(CN(Cc2ccccc2)Cc2ccccc2)cc1,Potency,[1],inactive
same,Potency,[2],inactive
same,Potency,[3],inactive
same,outcome,[4],inactive
same,max response,[5],4.19%
same,Potency,[6],inactive
same,Potency,[7],inactive
same,Potency,[8],inactive
same,Potency,[10],15.5 µM (active)
same,Potency,[20],inactive
same,Potency,[11],inactive
same,Potency,[12],inactive
same,outcome,[15],inactive
same,Potency,[16],inactive
same,Potency,[17],inactive
same,Potency,[18],inactive
CCOC(C)OCC,Potency,[1],inactive
same,Potency,[2],inactive
same,Potency,[3],inactive
same,outcome,[4],inactive
same,max response,[5],-0.223%
same,Potency,[6],inactive
same,Potency,[7],inactive
same,Potency,[8],inactive
same,Potency,[9],inactive
same,Potency,[10],inactive
same,Potency,[20],inactive
same,Potency,[11],inactive
same,Potency,[12],inactive
same,outcome,[15],inactive
same,Potency,[16],inactive
same,Potency,[18],inactive
CC(Cc1ccccc1)(NC(=O)CN)c1ccccc1 (stereo unspecified),Potency,[1],inactive
same,Potency,[2],inactive
same,outcome,[4],inactive
same,max response,[5],-3.14%
same,Potency,[6],inactive
same,Potency,[7],inactive
same,Potency,[8],inactive
same,Potency,[9],inactive
same,Potency,[10],inactive
same,Potency,[20],inactive
same,Potency,[11],inactive
same,Potency,[12],inactive
same,Potency,[13],inactive
same,Potency,[14],inactive
same,outcome,[15],inactive
same,Potency,[16],inactive
same,Potency,[19],inactive
same,Potency,[17],inactive
same,Potency,[18],inactive
COc1ccnc2c1CCCCC2S(=O)c1nc2ccccc2[nH]1 (stereo unspecified),Potency,[1],inactive
same,Potency,[2],inactive
same,outcome,[4],inactive
same,Potency,[5],7.56 µM (active)
same,Potency,[6],inactive
same,Potency,[7],inactive
same,Potency,[8],inactive
same,Potency,[9],inactive
same,Potency,[10],inactive
same,Potency,[20],inactive
same,Potency,[11],inactive
same,Potency,[12],inactive
same,Potency,[13],inactive
same,Potency,[14],inactive
same,outcome,[15],inactive
same,Potency,[16],6.01 µM (active)
same,Potency,[19],8.49 µM (active)
same,Potency,[17],inactive
same,Potency,[18],inactive
CC1=C(C)C(=O)C(C(CCCCCC(=O)O)c2ccccc2)=C(C)C1=O (stereo unspecified),Potency,[1],inactive
same,Potency,[2],inactive
same,outcome,[4],inactive
same,max response,[5],3.36%
same,Potency,[6],inactive
same,Potency,[7],inactive
same,Potency,[8],inactive
same,Potency,[9],inactive
same,Potency,[10],inactive
same,Potency,[20],inactive
same,Potency,[11],inactive
same,Potency,[12],inactive
same,Potency,[13],inactive
same,Potency,[14],inactive
same,outcome,[15],inactive
same,Potency,[16],inactive
same,Potency,[19],10.7 µM (active)
same,Potency,[17],inactive
O=C(N[C@@H](Cc1ccccc1)[C@@H](O)C(=O)N1C[C@@H](O)[C@@H](O)C1)c1cc2cc(Cl)ccc2[nH]1,Potency,[1],inactive
same,Potency,[2],inactive
same,Potency,[3],inactive
same,outcome,[4],inactive
same,Potency,[6],inactive
same,Potency,[8],inactive
same,Potency,[11],inactive
same,Potency,[12],inactive
same,Potency,[14],inactive
same,outcome,[15],inactive
same,Potency,[19],inactive
same,Potency,[17],inactive
same,Potency,[18],inactive
